# Laboratory results published in the supplement of paper PMC8728848.
# This is one part of a sample in which the strongest signals are shown more often than they occur.
# B1: Clec18Av1 (Homo sapiens), A5D8T8 (protein)
# chain: MLHPETSPGRGHLLAVLLALLGTAWAEVWPPQLQEQAPMAGALNRKESFLLLSLHNRLRSWVQPPAADMRRLDWSDSLAQLAQARAALCGTPTPSLASGLWRTLQVGWNMQLLPAGLVSFVEVVSLWFAEGQRYSHAAGECARNATCTHYTQLVWATSSQLGCGRHLCSAGQAAIEAFVCAYSPRGNWEVNGKTIVPYKKGAWCSLCTASVSGCFKAWDHAGGLCEVPRNPCRMSCQNHGRLNISTCHCHCPPGYTGRYCQVRCSLQCVHGRFREEECSCVCDIGYGGAQCATKVHFPFHTCDLRIDGDCFMVSSEADTYYRARMKCQRKGGVLAQIKSQKVQDILAFYLGRLETTNEVIDSDFETRNFWIGLTYKTAKDSFRWATGEHQAFTSFAFGQPDNHGFGNCVELQASAAFNWNDQRCKTRNRYICQFAQEHISRWGPGS
# Legend:
# Test in all cases: glycan array binding signal (z-score within array); higher = stronger binding
# Conditions in all cases: glycan notation: IUPAC condensed, linker removed
# [1] = target: Fuc(a1-2)Gal(b1-3)GalNAc(b1-3)Gal(a1-4)Gal(b1-4)Glc
# Outline: (§1)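 The Consortium for Functional Glycomics database supplied 3228 glycan arrays, of which those lacking an available protein sequence were dropped. The binding signal, a within-array Z-score, was averaged across arrays of the same protein sequence and across linkers. Negative scores can be read as non-binding.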
# [2] = target: Fuc(a1-2)Gal(b1-3)GlcNAc(b1-3)[Fuc(a1-2)Gal(b1-3)GlcNAc(b1-6)]GalNAc
# Outline: as §1
# [3] = target: Fuc(a1-2)Gal(b1-4)[Fuc(a1-3)]GlcNAc
# Outline: as §1
# [4] = target: Fuc(a1-2)[Gal(a1-3)]Gal(b1-4)GlcNAc(b1-2)Man(a1-3)[Fuc(a1-2)[Gal(a1-3)]Gal(b1-4)GlcNAc(b1-2)Man(a1-6)]Man(b1-4)GlcNAc(b1-4)GlcNAc
# Outline: as §1
# [5] = target: Fuc(a1-2)[Gal(a1-3)]Gal(b1-4)[Fuc(a1-3)]GlcNAc(b1-3)GalNAc
# Outline: as §1
# [6] = target: Fuc(a1-2)[GalNAc(a1-3)]Gal(b1-3)GlcNAc
# Outline: as §1
# [7] = target: Fuc(a1-3)[Gal(b1-4)]GlcNAc(b1-3)GalNAc
# Outline: as §1
# [8] = target: Fuc(a1-3)[Gal3S(b1-4)]GlcNAc
# Outline: as §1
# [9] = target: Gal(a1-3)Gal(b1-3)GlcNAc(b1-2)Man
# Outline: as §1
# Gal(a1-6)Glc = target: Gal(a1-6)Glc
# Outline: as §1
# [10] = target: Gal(b1-3)GlcNAc(a1-6)Gal(b1-4)GlcNAc
# Outline: as §1
# [11] = target: Gal(b1-4)GlcNAc(b1-2)Man(a1-3)[Gal(b1-4)GlcNAc(b1-2)Man(a1-6)][Gal(b1-4)GlcNAc(b1-4)]Man(b1-4)GlcNAc(b1-4)[Fuc(a1-6)]GlcNAc
# Outline: as §1
# [12] = target: Gal(b1-4)GlcNAc(b1-2)Man(a1-3)[Gal(b1-4)GlcNAc(b1-2)Man(a1-6)][GlcNAc(b1-4)]Man(b1-4)GlcNAc(b1-4)[Fuc(a1-6)]GlcNAc
# Outline: as §1
# [13] = target: Gal(b1-4)GlcNAc(b1-2)[Gal(b1-4)GlcNAc(b1-6)]Man(a1-6)[GlcNAc(b1-4)][Gal(b1-4)GlcNAc(b1-2)Man(a1-3)]Man(b1-4)GlcNAc(b1-4)GlcNAc
# Outline: as §1
# [14] = target: Gal(b1-4)GlcNAc(b1-3)Gal(b1-3)GalNAc
# Outline: as §1
# [15] = target: Gal(b1-4)GlcNAc(b1-3)Gal(b1-4)GlcNAc(b1-2)Man(a1-3)[Gal(b1-4)GlcNAc(b1-3)Gal(b1-4)GlcNAc(b1-2)Man(a1-6)]Man(b1-4)GlcNAc(b1-4)[Fuc(a1-6)]GlcNAc
# Outline: as §1
# Gal3S(b1-3)GalNAc = target: Gal3S(b1-3)GalNAc
# Outline: as §1
# [16] = target: GlcA3S(b1-3)Gal(b1-4)GlcNAc(b1-2)Man
# Outline: as §1
# [17] = target: GlcNAc(a1-4)Gal(b1-4)GlcNAc(b1-3)Gal(b1-4)Glc
# Outline: as §1
# [18] = target: GlcNAc(a1-4)Gal(b1-4)GlcNAc(b1-3)Gal(b1-4)[Fuc(a1-3)]GlcNAc(b1-3)Gal(b1-4)[Fuc(a1-3)]GlcNAc
# Outline: as §1
# [19] = target: GlcNAc(b1-2)Man(a1-3)[GlcNAc(b1-2)Man(a1-6)]Man(b1-4)GlcNAc(b1-4)[Fuc(a1-6)]GlcNAc
# Outline: as §1
# [20] = target: GlcNAc(b1-2)[GlcNAc(b1-4)]Man(a1-3)[GlcNAc(b1-4)][GlcNAc(b1-2)[GlcNAc(b1-6)]Man(a1-6)]Man(b1-4)GlcNAc(b1-4)[Fuc(a1-6)]GlcNAc
# Outline: as §1
# [21] = target: GlcNAc(b1-2)[GlcNAc(b1-6)]Man(a1-6)[GlcNAc(b1-2)Man(a1-3)]Man(b1-4)GlcNAc(b1-4)GlcNAc
# Outline: as §1
# [22] = target: GlcNAc(b1-3)Gal(b1-4)GlcNAc(b1-2)Man(a1-3)[GlcNAc(b1-3)Gal(b1-4)GlcNAc(b1-2)Man(a1-6)]Man(b1-4)GlcNAc(b1-4)GlcNAc
# Outline: as §1
# [23] = target: GlcNAc(b1-3)Gal(b1-4)GlcNAc(b1-3)Gal(b1-4)GlcNAc
# Outline: as §1
# [24] = target: GlcNAc(b1-3)Gal(b1-4)GlcNAc(b1-3)Gal(b1-4)GlcNAc(b1-2)Man(a1-3)[GlcNAc(b1-3)Gal(b1-4)GlcNAc(b1-3)Gal(b1-4)GlcNAc(b1-2)Man(a1-6)]Man(b1-4)GlcNAc(b1-4)[Fuc(a1-6)]GlcNAc
# Outline: as §1
# [25] = target: GlcNAc(b1-3)[GlcNAc(b1-6)]GalNAc
# Outline: as §1
# [26] = target: Kdn(a2-3)Gal(b1-4)[Fuc(a1-3)]GlcNAc
# Outline: as §1
# Man(b1-4)GlcNAc = target: Man(b1-4)GlcNAc
# Outline: as §1
# [27] = target: Neu5Ac(a2-3)Gal(b1-3)GlcNAc6S
# Outline: as §1
# [28] = target: Neu5Ac(a2-3)Gal(b1-4)GlcNAc(b1-2)[Neu5Ac(a2-3)Gal(b1-4)GlcNAc(b1-4)]Man(a1-3)[GlcNAc(b1-4)][Neu5Ac(a2-3)Gal(b1-4)GlcNAc(b1-2)[Neu5Ac(a2-3)Gal(b1-4)GlcNAc(b1-6)]Man(a1-6)]Man(b1-4)GlcNAc(b1-4)GlcNAc
# Outline: as §1
# [29] = target: Neu5Ac(a2-3)Gal(b1-4)GlcNAc(b1-6)GalNAc
# Outline: as §1
# [30] = target: Neu5Ac(a2-3)Gal(b1-4)[Fuc(a1-3)]GlcNAc6S
# Outline: as §1
# [31] = target: Neu5Ac(a2-3)Gal6S(b1-4)GlcNAc
# Outline: as §1
# [32] = target: Neu5Ac(a2-3)[Neu5Ac(a2-6)]GalNAc
# Outline: as §1
# [33] = target: Neu5Ac(a2-6)Gal(b1-4)GlcNAc(b1-2)Man(a1-3)[GlcNAc(b1-4)][Neu5Ac(a2-6)Gal(b1-4)GlcNAc(b1-2)Man(a1-6)]Man(b1-4)GlcNAc(b1-4)GlcNAc
# Outline: as §1
# [34] = target: Neu5Ac(a2-6)Gal(b1-4)GlcNAc(b1-2)Man(a1-3)[Neu5Ac(a2-6)Gal(b1-4)GlcNAc(b1-2)Man(a1-6)]Man(b1-4)GlcNAc(b1-4)[Fuc(a1-6)]GlcNAc
# Outline: as §1
# [35] = target: Neu5Ac(a2-6)Gal(b1-4)GlcNAc(b1-2)Man(a1-6)[GlcNAc(b1-2)Man(a1-3)]Man(b1-4)GlcNAc(b1-4)GlcNAc
# Outline: as §1
# [36] = target: Neu5Gc(a2-3)Gal(b1-3)[Fuc(a1-4)]GlcNAc
# Outline: as §1
# [37] = target: Neu5Gc(a2-8)Neu5Gc(a2-6)Gal(b1-4)GlcNAc
# Outline: as §1
binder,measurement,setting,value
B1,glycan array binding signal (z-score),[1],-0.849
same,glycan array binding signal (z-score),[2],4.48
same,glycan array binding signal (z-score),[3],-0.818
same,glycan array binding signal (z-score),[4],3.05
same,glycan array binding signal (z-score),[5],-0.446
same,glycan array binding signal (z-score),[6],-0.502
same,glycan array binding signal (z-score),[7],1.02
same,glycan array binding signal (z-score),[8],-0.843
same,glycan array binding signal (z-score),[9],3.22
same,glycan array binding signal (z-score),Gal(a1-6)Glc,-0.747
same,glycan array binding signal (z-score),[10],4.04
same,glycan array binding signal (z-score),[11],2.24
same,glycan array binding signal (z-score),[12],0.712
same,glycan array binding signal (z-score),[13],3.23
same,glycan array binding signal (z-score),[14],3.37
same,glycan array binding signal (z-score),[15],2.85
same,glycan array binding signal (z-score),Gal3S(b1-3)GalNAc,-0.82
same,glycan array binding signal (z-score),[16],-0.197
same,glycan array binding signal (z-score),[17],-0.356
same,glycan array binding signal (z-score),[18],4.79
same,glycan array binding signal (z-score),[19],3.54
same,glycan array binding signal (z-score),[20],-0.868
same,glycan array binding signal (z-score),[21],-0.432
same,glycan array binding signal (z-score),[22],1.53
same,glycan array binding signal (z-score),[23],-0.861
same,glycan array binding signal (z-score),[24],-0.74
same,glycan array binding signal (z-score),[25],-0.808
same,glycan array binding signal (z-score),[26],0.16
same,glycan array binding signal (z-score),Man(b1-4)GlcNAc,-0.825
same,glycan array binding signal (z-score),[27],-0.859
same,glycan array binding signal (z-score),[28],-0.868
same,glycan array binding signal (z-score),[29],1.49
same,glycan array binding signal (z-score),[30],-0.818
same,glycan array binding signal (z-score),[31],-0.585
same,glycan array binding signal (z-score),[32],-0.853
same,glycan array binding signal (z-score),[33],-0.604
same,glycan array binding signal (z-score),[34],3.58
same,glycan array binding signal (z-score),[35],4.86
same,glycan array binding signal (z-score),[36],-0.646
same,glycan array binding signal (z-score),[37],0.057
